Shown is part of a subset that was picked to be rich in hits.
KDM5B inh = Primary screen for KDM5B Histone Demethylases FDH-coupled qHTS; 220,000 tested, 2.6% active; Lysine-specific demethylase 5B (Homo sapiens), Q9UGL1; KDM5B demethylase, FDH-coupled NADH fluorescence (FDH is formaldehyde dehydrogenase); Potency, µM (doses to about 57.7 µM), actives largely listed as inhibitors; active = well fitted inhibition curve with a large enough effect; note: nearly all actives have a fitted effect of over 70% in size
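KDM5BΔAP (200 nM final) in 50 mM HEPES pH 7.5, 0.01% Tween-20 was preincubated 10 min at RT with compound over a concentration range. Substrate mix (H3K4me3 12.5 µM, α-KG 25 µM, Fe²⁺, ascorbate, NAD⁺, FDH) was added, and NADH fluorescence change over 30 min gave dose-response curves.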
Each line names hits and unclear results; the compound was inactive in the other large screens.

COCCNC(=O)CCc1ccc2c(c1)CN(C(=O)NC(C)C)CCO2	none
CCC(=O)N1CCC(Oc2ccc(NC(=O)Cc3ccncc3)cn2)C1 (stereo not given)	none
O=C(NC1CCCCC1)N1Cc2[nH]cnc2C[C@H]1c1nc(-c2ccccc2)no1	none
COc1cccc(C(=O)N[C@H]2[C@H](O)[C@H](O)C[C@@H]2c2ccc(N3CCOCC3)nc2)c1	KDM5B inh 35.5µM
Cc1ccc2c(C(=O)NCc3ccccc3C(F)(F)F)cc(NC(=O)C(C)C)cc2n1	KDM5B inh 25.1µM
Cc1ccc(NC(=O)c2cnn3cccnc23)cc1C	none
COc1cccc(C(=O)OCc2ccc(C#N)cc2)c1OC	none
CN1CCC(NC(=O)C2(C)CCCc3cnc(NCc4ccccc4)nc32)CC1 (stereo not given)	KDM5B inh 22µM
Cc1ccc(CN2CCN(c3nc(C)ccc3C#N)CC2CCO)cc1 (stereo not given)	KDM5B inh 18µM
COc1ccc([C@@H]2CC(=O)C3=C(C2)Nc2[nH][nH]c(=O)c2[C@H]3c2ccccc2C(F)(F)F)cc1OC	none
CCC(C)C(NC(=O)C1CCC(C(C)C)CC1)C(=O)O (stereo not given)	none
Cc1ccc(NS(=O)(=O)c2ccc(C)c(C(=O)N(C)C)c2)cc1	none
COc1ccc(-c2[nH]ncc2C(=O)NCc2cccc(OC)c2)cc1	none
COCCNc1ncccc1-c1noc([C@@H]2CCCN2C2CCN(C)CC2)n1	KDM5B inh 32µM
O=C(N[C@H]1CCN2C(=O)N(c3cccc4nsnc34)C(=O)[C@@H]2C1)c1ccnc(Cl)c1	KDM5B inh 28µM
CCCn1c(Br)nc2c(=O)n(C)c(=O)n(C)c21	none
Cn1cnc2c1c(=O)n(CCCSCc1ccccc1Cl)c(=O)n2C	none
Cc1ccc(NS(=O)(=O)c2cc(C(=O)Nc3ccc4oc(C)nc4c3)ccc2C)cc1	none
CC(=O)Nc1ccccc1-c1c(C)nn2c1N(Cc1ccccc1)CCC2	none
COc1ccc(C(=O)N2CCN(Cc3ccccc3)CC(O)C2)c(OC)n1 (stereo not given)	none
O=c1[nH]nc(SCc2nc(-c3ccccc3)no2)n2nc(-c3ccco3)cc12	none
Cc1ccc(NC(=O)Cn2ccn3nc4c(c3c2=O)CCCCC4)c(C)c1	none
Cc1ccc2c(CN3CCc4cc(S(N)(=O)=O)ccc43)cc(=O)oc2c1C	none
Cc1nc2ccccc2nc1SCC(=O)NC(C)c1ccccc1 (stereo not given)	none
O=C(OC(c1ccccc1)c1ccccn1)c1cnc2ccccc2n1 (stereo not given)	none
CCc1ccc(C(=O)C(C)Sc2nncn2-c2ccccc2OC)cc1 (stereo not given)	none
Cc1cccc(-n2nnnc2C2(NC3CCCCC3)CCCC2)c1	none
C=CCNc1nc(-c2c(C(=O)OCC)c(C)n(CC)c2C)cs1	none
CCOc1ccc(-c2c(C)nn3c(-c4ccccc4)c(C(=O)NCCOC)cnc23)cc1OCC	none
CN(C)C[C@@H]1CN(c2ncccn2)C[C@H]1NC(=O)c1ccncn1	KDM5B inh 31.6µM
CN(C(=O)CSc1nc(CN2CCOCC2)nc2ccccc12)C1CCS(=O)(=O)C1 (stereo not given)	none
COc1ccc2[nH]c(=O)c(CCC(=O)N3CCN(CC(C)C)CC3)cc2c1	KDM5B inh 28.2µM
O=C(NC1CCCCC1)c1nc(Cc2c[nH]c3ccccc23)no1	none
CCC(C)NC(=O)Cn1cccc1-c1nc(-c2cccc(Cl)c2)no1 (stereo not given)	none
Cc1cc(C)cc(OCCn2c(CN(C)C(=O)c3ccco3)nc3ccccc32)c1	none
O=C(CCCOC(=O)c1c(F)cccc1Cl)c1ccc(Br)cc1	none
CC(C)c1ccc(C2C3=C(CC(C)(C)CC3=O)OC3=C2C(=O)CC(C)(C)C3)cc1	none
Cc1noc(-c2ccc3c(c2)OCO3)c1C(=O)NCCSCc1ccccc1	KDM5B inh 32µM
COC(=O)CNC(=O)c1nc(-c2ccc([S+](C)(=O)[O-])cc2)c2cnccn12	KDM5B inh 25µM
Cc1onc(-c2c(Cl)cccc2Cl)c1C(=O)N1CCOCC1	none
O=C(Cn1c(=O)n(C2=CCCCC2)c2ccccc21)NCc1nnc2n1CCCCC2	none
CCCCCNC(=O)NCCc1c[nH]c2ccccc12	none
O=C(N1CCCC1)N1CCN(C2CCNCC2)C(=O)C1	KDM5B inh 50µM
Cc1cc(C(=O)NC(C)c2ccc(C(F)(F)F)cc2)c(C)o1 (stereo not given)	none
O=C(Nc1ccc(Cl)cc1)c1nc2c(o1)CCN(Cc1ccc(F)cc1F)CC2	KDM5B inh 28µM
Fc1ccc(C2Cn3nnc(-c4nc(-c5ccccc5Br)no4)c3CO2)cc1 (stereo not given)	none
CC1CCCCN1CCCCNC(=O)CCc1ccc(C#N)cc1 (stereo not given)	none
Cc1ccc(Cn2c(CCCOc3ccc(Cl)cc3Cl)n[nH]c2=S)cc1	none
O=C(OCc1cccc2ccccc12)c1cc(=O)c2ccccc2o1	none
CCCCN=C1NN=C(c2c[nH]c3ccccc23)C(C)S1 (stereo not given)	none
Cc1ccc(-c2cc(C(=O)Oc3cccc(Br)c3)no2)cc1	none
C=CCNC(=O)CCNC(=O)c1ccc(C(C)(C)C)cc1	none
CCOCCOC(=O)c1nc2ccccc2nc1Nc1cc(C)cc(C)c1	none
CCc1ccc2oc(=O)cc(CN3CCN(C(=O)c4ccco4)CC3)c2c1	none
O=C(NCc1cccn1Cc1ccc(F)cc1)NC12CC3CC(CC(C3)C1)C2	none
C#CCNC(=O)c1cc(-c2cnccc2Cl)c2cccn2n1	none

Compound activity as filed in PubChem.
